ChEMBL document CHEMBL1961873, “Compounds: GSK PKIS; Assays: Nanosyn kinase panel” (2012)

Legend:
[1] = target: Dual specificity protein kinase CLK3 (Homo sapiens) (UniProt P49761); conditions: at 1 µM;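 further: each value is the mean inhibition of CLK3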
[2] = target: Dual specificity tyrosine-phosphorylation-regulated kinase 1A (Homo sapiens) (UniProt Q13627); conditions: at 0.1 µM
[3] = target: Dual specificity tyrosine-phosphorylation-regulated kinase 1A (Homo sapiens) (UniProt Q13627); conditions: at 1 µM
[4] = target: Dual specificity tyrosine-phosphorylation-regulated kinase 1B (Homo sapiens) (UniProt Q9Y463); conditions: at 0.1 µM
Chain of Dual specificity tyrosine-phosphorylation-regulated kinase 1B (Homo sapiens) (Q9Y463 whole entry, looked up): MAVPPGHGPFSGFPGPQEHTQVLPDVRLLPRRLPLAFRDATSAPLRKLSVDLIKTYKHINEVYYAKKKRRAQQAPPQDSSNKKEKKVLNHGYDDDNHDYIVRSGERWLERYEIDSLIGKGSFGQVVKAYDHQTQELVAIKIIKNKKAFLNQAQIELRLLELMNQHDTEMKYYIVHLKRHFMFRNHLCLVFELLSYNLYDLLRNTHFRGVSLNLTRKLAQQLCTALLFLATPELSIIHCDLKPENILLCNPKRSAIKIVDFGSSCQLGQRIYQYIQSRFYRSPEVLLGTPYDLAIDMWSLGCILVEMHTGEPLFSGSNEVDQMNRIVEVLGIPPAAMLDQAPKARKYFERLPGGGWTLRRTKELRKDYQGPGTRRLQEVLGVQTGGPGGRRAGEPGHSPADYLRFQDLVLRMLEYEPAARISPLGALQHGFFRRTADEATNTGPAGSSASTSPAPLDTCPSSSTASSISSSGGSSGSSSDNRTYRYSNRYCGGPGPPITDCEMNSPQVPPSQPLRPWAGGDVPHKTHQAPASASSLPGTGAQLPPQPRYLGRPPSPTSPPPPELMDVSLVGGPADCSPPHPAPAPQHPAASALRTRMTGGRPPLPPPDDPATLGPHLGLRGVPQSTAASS

[5] = target: Dual specificity tyrosine-phosphorylation-regulated kinase 1B (Homo sapiens) (UniProt Q9Y463); conditions: at 1 µM
[6] = target: T1, Dual specificity tyrosine-phosphorylation-regulated kinase 2 (Homo sapiens) (UniProt Q92630); conditions: at 0.1 µM
T1 sequence (whole entry): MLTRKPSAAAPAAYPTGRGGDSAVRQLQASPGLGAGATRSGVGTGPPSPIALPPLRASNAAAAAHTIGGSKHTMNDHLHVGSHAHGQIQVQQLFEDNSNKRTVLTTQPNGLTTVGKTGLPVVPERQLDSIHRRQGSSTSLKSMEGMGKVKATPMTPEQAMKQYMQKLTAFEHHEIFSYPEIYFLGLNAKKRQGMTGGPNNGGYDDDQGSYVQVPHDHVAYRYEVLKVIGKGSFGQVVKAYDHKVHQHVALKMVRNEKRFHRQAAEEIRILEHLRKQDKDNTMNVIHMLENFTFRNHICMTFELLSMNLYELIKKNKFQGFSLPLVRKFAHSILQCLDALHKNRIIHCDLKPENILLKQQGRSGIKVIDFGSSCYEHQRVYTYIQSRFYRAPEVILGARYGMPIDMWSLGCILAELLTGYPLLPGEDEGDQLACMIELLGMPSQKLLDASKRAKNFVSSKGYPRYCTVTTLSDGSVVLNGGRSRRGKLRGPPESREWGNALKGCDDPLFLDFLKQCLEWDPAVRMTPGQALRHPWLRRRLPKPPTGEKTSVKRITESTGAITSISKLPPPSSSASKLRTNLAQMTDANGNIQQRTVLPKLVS

[7] = target: T1, Dual specificity tyrosine-phosphorylation-regulated kinase 2 (Homo sapiens); conditions: at 1 µM
[8] = target: Glycogen synthase kinase-3 alpha (Homo sapiens) (UniProt P49840); conditions: at 0.1 µM
Chain of Glycogen synthase kinase-3 alpha (Homo sapiens) (P49840 2-483 limits assumed): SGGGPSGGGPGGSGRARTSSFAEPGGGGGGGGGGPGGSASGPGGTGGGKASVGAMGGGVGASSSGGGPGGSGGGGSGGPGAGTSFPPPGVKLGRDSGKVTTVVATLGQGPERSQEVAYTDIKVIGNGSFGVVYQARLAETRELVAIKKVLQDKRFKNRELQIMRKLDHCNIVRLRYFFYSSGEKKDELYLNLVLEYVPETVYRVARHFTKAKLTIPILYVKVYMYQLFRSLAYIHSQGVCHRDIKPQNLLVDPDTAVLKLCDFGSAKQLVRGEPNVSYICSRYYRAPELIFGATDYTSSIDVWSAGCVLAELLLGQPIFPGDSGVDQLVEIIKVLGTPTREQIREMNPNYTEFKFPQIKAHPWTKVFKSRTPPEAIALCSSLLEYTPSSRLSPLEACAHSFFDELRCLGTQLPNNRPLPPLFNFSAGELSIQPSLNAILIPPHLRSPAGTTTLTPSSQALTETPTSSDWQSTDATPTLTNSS

[9] = target: Glycogen synthase kinase-3 alpha (Homo sapiens) (UniProt P49840); conditions: at 1 µM
[10] = target: Glycogen synthase kinase-3 beta (Homo sapiens) (UniProt P49841); conditions: at 0.1 µM
Chain of Glycogen synthase kinase-3 beta (Homo sapiens) (P49841 whole entry, looked up): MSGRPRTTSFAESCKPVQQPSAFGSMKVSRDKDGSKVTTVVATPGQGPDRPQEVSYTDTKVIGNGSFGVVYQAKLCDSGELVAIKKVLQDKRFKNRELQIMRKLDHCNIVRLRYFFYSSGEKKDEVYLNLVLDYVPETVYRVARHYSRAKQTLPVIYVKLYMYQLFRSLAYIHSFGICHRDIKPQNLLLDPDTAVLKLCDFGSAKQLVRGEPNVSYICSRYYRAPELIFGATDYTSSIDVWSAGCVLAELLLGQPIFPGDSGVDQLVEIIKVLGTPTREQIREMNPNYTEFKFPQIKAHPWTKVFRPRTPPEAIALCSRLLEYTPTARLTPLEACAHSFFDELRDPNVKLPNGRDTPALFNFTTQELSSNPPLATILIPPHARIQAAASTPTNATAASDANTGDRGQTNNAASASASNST

[11] = target: Glycogen synthase kinase-3 beta (Homo sapiens) (UniProt P49841); conditions: at 1 µM
[12] = target: Homeodomain-interacting protein kinase 1 (Homo sapiens) (UniProt Q86Z02); conditions: at 0.1 µM
Chain of Homeodomain-interacting protein kinase 1 (Homo sapiens) (Q86Z02 whole entry, looked up): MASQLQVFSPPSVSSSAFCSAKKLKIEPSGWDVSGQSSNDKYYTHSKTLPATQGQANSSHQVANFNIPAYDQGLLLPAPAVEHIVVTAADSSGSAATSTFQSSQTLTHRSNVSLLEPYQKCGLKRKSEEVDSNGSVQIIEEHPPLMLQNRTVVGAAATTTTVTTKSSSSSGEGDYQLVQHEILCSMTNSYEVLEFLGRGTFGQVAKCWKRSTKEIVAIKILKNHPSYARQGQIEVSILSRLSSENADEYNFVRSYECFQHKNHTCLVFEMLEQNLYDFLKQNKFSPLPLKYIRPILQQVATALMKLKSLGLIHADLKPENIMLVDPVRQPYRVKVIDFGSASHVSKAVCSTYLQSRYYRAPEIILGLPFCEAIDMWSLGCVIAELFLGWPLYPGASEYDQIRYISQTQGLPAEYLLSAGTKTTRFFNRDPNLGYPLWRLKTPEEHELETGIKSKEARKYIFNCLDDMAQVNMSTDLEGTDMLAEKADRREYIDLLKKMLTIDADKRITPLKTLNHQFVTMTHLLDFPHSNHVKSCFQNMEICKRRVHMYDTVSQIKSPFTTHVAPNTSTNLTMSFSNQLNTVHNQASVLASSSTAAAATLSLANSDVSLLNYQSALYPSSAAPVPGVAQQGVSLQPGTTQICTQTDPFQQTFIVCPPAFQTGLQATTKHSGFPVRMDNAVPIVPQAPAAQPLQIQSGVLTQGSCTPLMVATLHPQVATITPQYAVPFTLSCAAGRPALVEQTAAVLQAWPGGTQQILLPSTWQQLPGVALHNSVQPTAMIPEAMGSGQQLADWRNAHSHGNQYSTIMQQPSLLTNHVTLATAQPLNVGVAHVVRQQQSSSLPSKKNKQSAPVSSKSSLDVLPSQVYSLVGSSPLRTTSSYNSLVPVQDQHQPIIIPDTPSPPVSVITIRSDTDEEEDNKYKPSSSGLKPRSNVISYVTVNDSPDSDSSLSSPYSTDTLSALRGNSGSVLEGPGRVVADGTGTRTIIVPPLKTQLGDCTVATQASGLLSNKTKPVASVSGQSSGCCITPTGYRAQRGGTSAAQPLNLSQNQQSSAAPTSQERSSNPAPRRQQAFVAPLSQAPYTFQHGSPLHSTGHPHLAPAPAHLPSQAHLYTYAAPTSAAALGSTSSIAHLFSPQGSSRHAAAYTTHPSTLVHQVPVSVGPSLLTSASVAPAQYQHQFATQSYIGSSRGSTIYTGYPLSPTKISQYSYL

[13] = target: Homeodomain-interacting protein kinase 1 (Homo sapiens) (UniProt Q86Z02); conditions: at 1 µM
[14] = target: T2, Homeodomain-interacting protein kinase 4 (Homo sapiens) (UniProt Q8NE63); conditions: at 0.1 µM
T2 sequence (whole entry): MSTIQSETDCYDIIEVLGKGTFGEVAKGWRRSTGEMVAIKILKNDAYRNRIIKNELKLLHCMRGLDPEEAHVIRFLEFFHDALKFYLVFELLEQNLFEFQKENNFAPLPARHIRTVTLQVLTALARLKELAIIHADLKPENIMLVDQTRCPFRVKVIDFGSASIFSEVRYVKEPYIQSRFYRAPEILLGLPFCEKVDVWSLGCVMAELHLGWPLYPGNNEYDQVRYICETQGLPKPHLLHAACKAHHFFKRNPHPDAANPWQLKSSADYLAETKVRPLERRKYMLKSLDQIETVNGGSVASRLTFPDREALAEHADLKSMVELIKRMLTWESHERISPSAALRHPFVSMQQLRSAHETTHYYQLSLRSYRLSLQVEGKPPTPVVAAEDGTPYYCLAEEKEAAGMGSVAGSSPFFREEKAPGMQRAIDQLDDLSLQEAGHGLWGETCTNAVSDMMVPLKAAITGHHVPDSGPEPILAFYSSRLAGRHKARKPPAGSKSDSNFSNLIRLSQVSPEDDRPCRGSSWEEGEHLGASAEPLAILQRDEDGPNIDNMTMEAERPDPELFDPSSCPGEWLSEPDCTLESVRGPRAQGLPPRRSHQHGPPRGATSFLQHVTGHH

[15] = target: T2, Homeodomain-interacting protein kinase 4 (Homo sapiens); conditions: at 1 µM
[16] = target: Mitogen-activated protein kinase 9 (Homo sapiens) (UniProt P45984); conditions: at 0.1 µM
Chain of Mitogen-activated protein kinase 9 (Homo sapiens) (P45984 whole entry, looked up): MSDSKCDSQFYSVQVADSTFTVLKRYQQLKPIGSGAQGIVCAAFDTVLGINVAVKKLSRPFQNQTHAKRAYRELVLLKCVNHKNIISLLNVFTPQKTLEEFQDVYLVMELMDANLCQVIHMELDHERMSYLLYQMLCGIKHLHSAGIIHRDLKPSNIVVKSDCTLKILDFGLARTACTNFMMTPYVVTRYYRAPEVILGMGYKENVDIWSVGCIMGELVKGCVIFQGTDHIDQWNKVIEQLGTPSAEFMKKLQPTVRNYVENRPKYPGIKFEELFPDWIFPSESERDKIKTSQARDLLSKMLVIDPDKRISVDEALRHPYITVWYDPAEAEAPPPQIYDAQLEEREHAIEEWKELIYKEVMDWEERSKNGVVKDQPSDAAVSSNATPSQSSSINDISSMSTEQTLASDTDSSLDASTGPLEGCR

[17] = target: Mitogen-activated protein kinase 9 (Homo sapiens) (UniProt P45984); conditions: at 1 µM
[18] = target: Mitogen-activated protein kinase 1 (Homo sapiens) (UniProt P28482); conditions: at 0.1 µM
Chain of Mitogen-activated protein kinase 1 (Homo sapiens) (P28482 whole entry): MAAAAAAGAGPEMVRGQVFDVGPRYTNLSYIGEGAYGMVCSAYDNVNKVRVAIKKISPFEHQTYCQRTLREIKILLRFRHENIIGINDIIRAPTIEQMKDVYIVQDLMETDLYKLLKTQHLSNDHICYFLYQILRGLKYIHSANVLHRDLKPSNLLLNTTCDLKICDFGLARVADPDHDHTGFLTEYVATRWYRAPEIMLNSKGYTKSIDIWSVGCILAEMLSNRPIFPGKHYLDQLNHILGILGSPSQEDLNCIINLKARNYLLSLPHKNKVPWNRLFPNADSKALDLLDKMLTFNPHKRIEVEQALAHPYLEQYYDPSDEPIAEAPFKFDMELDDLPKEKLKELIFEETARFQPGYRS

[19] = target: Mitogen-activated protein kinase 1 (Homo sapiens) (UniProt P28482); conditions: at 1 µM
[20] = target: Mitogen-activated protein kinase 3 (Homo sapiens) (UniProt P27361); conditions: at 0.1 µM;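 further: each value is a mean inhibition figure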
Chain of Mitogen-activated protein kinase 3 (Homo sapiens) (P27361 whole entry): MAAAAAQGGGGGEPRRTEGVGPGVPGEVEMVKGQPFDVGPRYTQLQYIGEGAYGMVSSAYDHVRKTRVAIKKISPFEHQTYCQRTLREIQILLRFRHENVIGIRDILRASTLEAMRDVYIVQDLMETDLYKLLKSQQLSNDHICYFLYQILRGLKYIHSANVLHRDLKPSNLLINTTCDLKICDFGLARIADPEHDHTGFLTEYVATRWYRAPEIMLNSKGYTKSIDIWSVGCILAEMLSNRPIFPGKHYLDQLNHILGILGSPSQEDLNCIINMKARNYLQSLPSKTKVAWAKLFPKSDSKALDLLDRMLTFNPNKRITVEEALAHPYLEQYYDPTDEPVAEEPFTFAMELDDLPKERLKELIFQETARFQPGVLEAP

Chain of Dual specificity protein kinase CLK3 (Homo sapiens) (P49761 whole entry, looked up): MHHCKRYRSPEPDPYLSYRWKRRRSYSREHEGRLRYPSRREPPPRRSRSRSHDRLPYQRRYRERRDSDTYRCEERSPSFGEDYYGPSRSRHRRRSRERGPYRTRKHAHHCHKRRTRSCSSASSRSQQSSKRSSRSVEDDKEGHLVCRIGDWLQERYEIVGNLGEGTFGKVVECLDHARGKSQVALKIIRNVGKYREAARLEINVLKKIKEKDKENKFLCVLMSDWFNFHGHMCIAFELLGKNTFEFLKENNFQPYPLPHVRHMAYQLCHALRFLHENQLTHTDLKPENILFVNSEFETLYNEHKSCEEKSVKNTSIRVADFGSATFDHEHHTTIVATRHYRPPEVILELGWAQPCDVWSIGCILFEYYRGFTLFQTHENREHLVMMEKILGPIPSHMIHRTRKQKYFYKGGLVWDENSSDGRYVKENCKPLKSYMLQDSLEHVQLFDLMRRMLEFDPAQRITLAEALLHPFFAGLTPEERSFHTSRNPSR

Compound: CC1=C(C(=O)Nc2cc(Cl)c3[nH]ncc3c2)C(c2ccc(C(F)(F)F)cc2)CC(=O)N1 (stereo not given)
- inhibition [1]: 1.64%
- inhibition [2]: 1.66%
- inhibition [3]: 2.44%
- inhibition [4]: -1.21%
- inhibition [5]: -0.06%
- inhibition [6]: 2.57%
- inhibition [7]: 2.68%
- inhibition [8]: 0.24%
- inhibition [9]: -1.53%
- inhibition [10]: 0.14%
- inhibition [11]: 2.19%
- inhibition [12]: -0.91%
- inhibition [13]: -0.78%
- inhibition [14]: -0.54%
- inhibition [15]: 2.16%
- inhibition [16]: 3.86%
- inhibition [17]: 2.16%
- inhibition [18]: 7.37%
- inhibition [19]: 35.4%
- inhibition [20]: 6.64%

Compound: COc1cccc(-c2c[nH]c3c(N/N=C/c4ccncc4)ncnc23)c1
- inhibition [1]: 14%
- inhibition [2]: 16.1%
- inhibition [3]: 58.5%
- inhibition [4]: 11.3%
- inhibition [5]: 50.5%
- inhibition [6]: 11.7%
- inhibition [7]: 57.8%
- inhibition [8]: 78.9%
- inhibition [9]: 83.5%
- inhibition [10]: 76.6%
- inhibition [11]: 83.5%
- inhibition [12]: 5.99%
- inhibition [13]: 41.7%
- inhibition [14]: 10.1%
- inhibition [15]: 43.2%
- inhibition [16]: 2.08%
- inhibition [17]: 8.51%
- inhibition [18]: 1.55%
- inhibition [19]: 5.09%
- inhibition [20]: 1.78%

Compound: CC(C)COC(=O)c1ccc2c(c1)/C(=C/Nc1ccc(S(N)(=O)=O)cc1)C(=O)N2
- inhibition [1]: 11.4%
- inhibition [2]: 11.9%
- inhibition [3]: 57%
- inhibition [4]: 12%
- inhibition [5]: 53.9%
- inhibition [6]: 1.28%
- inhibition [7]: 22.4%
- inhibition [8]: 34.8%
- inhibition [9]: 80.6%
- inhibition [10]: 36.1%
- inhibition [11]: 82.7%
- inhibition [12]: -0.11%
- inhibition [13]: 16.8%
- inhibition [14]: -0.32%
- inhibition [15]: 16.9%
- inhibition [16]: 0.47%
- inhibition [17]: 10.8%
- inhibition [18]: 2.73%
- inhibition [19]: 31.3%
- inhibition [20]: 1.07%

Compound: COc1ccc(CNC(=O)c2ccc(-c3cc(-c4nnc(C)o4)ccc3C)cc2)cc1
- inhibition [1]: 2.16%
- inhibition [2]: 1.08%
- inhibition [3]: 1.05%
- inhibition [4]: 1.53%
- inhibition [5]: 2.22%
- inhibition [6]: 0.27%
- inhibition [7]: 1.42%
- inhibition [8]: 5.61%
- inhibition [9]: 17.9%
- inhibition [10]: 5.31%
- inhibition [11]: 13.6%
- inhibition [12]: 5.43%
- inhibition [13]: 5.55%
- inhibition [14]: 7.2%
- inhibition [15]: 9.71%
- inhibition [16]: -0.3%
- inhibition [17]: 2.51%
- inhibition [18]: 4.56%
- inhibition [19]: -9.41%
- inhibition [20]: 1.8%

Compound: Fc1cccc(COc2ccc(Nc3ncnc4sc(-c5ccco5)cc34)cc2Cl)c1
- inhibition [1]: 0.86%
- inhibition [2]: 3.24%
- inhibition [3]: 4.83%
- inhibition [4]: -1.92%
- inhibition [5]: 0.72%
- inhibition [6]: 3.21%
- inhibition [7]: 0.35%
- inhibition [8]: 3.67%
- inhibition [9]: 6.09%
- inhibition [10]: 2.77%
- inhibition [11]: 4.97%
- inhibition [12]: -0.44%
- inhibition [13]: 5.88%
- inhibition [14]: 2.99%
- inhibition [15]: 5.88%
- inhibition [16]: 1.05%
- inhibition [17]: 0.94%
- inhibition [18]: 5.22%
- inhibition [19]: 5.78%
- inhibition [20]: 2.39%

Compound: [O-][S+]1CCN(Cc2ccc(-c3ccc4ncnc(Nc5ccc(OCc6cccc(F)c6)c(Cl)c5)c4c3)o2)CC1
- inhibition [1]: 1.25%
- inhibition [2]: 4.05%
- inhibition [3]: 3.96%
- inhibition [4]: 0.06%
- inhibition [5]: 1.57%
- inhibition [6]: 4.92%
- inhibition [7]: 4.13%
- inhibition [8]: 3.26%
- inhibition [9]: 5.28%
- inhibition [10]: 3.06%
- inhibition [11]: 4.76%
- inhibition [12]: -2.75%
- inhibition [13]: 1.62%
- inhibition [14]: 0.28%
- inhibition [15]: 0.6%
- inhibition [16]: 3.35%
- inhibition [17]: 1.33%
- inhibition [18]: 7.21%
- inhibition [19]: 6.45%
- inhibition [20]: 5.68%

Compound: O=S(=O)(CCNCc1ccc(-c2ccc3ncnc(Nc4ccc(OCc5cccc(F)c5)c(Cl)c4)c3c2)o1)c1ccccc1
- inhibition [1]: -0.68%
- inhibition [2]: 3.49%
- inhibition [3]: 5.29%
- inhibition [4]: -0.71%
- inhibition [5]: 0.19%
- inhibition [6]: 3.86%
- inhibition [7]: 2.88%
- inhibition [8]: 3.49%
- inhibition [9]: 4.1%
- inhibition [10]: 2.66%
- inhibition [11]: 2.57%
- inhibition [12]: 0.47%
- inhibition [13]: 4.11%
- inhibition [14]: 3.74%
- inhibition [15]: 5.4%
- inhibition [16]: 5.87%
- inhibition [17]: 5.2%
- inhibition [18]: 7.56%
- inhibition [19]: 8.99%
- inhibition [20]: 6.61%

Compound: CCCN(CCS(C)(=O)=O)Cc1ccc(-c2ccc3ncnc(Nc4ccc(OCc5cccc(F)c5)c(Cl)c4)c3c2)o1
- inhibition [1]: 3.58%
- inhibition [2]: 4.83%
- inhibition [3]: 10.8%
- inhibition [4]: 4.87%
- inhibition [5]: 10.4%
- inhibition [6]: 1.93%
- inhibition [7]: 2.03%
- inhibition [8]: 7.55%
- inhibition [9]: 9.2%
- inhibition [10]: 6.85%
- inhibition [11]: 10.2%
- inhibition [12]: 6.46%
- inhibition [13]: 11.6%
- inhibition [14]: 3.01%
- inhibition [15]: 9.25%
- inhibition [16]: 2.74%
- inhibition [17]: 4.94%
- inhibition [18]: 1.68%
- inhibition [19]: 3.24%
- inhibition [20]: 1.75%

Compound: Fc1ccc(-c2nn3ncccc3c2-c2ccnc(Nc3ccc4c(c3)OCCO4)n2)cc1
- inhibition [1]: 0.91%
- inhibition [2]: 1.5%
- inhibition [3]: 3.37%
- inhibition [4]: 0.99%
- inhibition [5]: -1.69%
- inhibition [6]: 3.56%
- inhibition [7]: 4.44%
- inhibition [8]: 19.6%
- inhibition [9]: 59.7%
- inhibition [10]: 39%
- inhibition [11]: 76.1%
- inhibition [12]: -1.25%
- inhibition [13]: -1.1%
- inhibition [14]: -0.3%
- inhibition [15]: 4.58%
- inhibition [16]: 58.4%
- inhibition [17]: 84.9%
- inhibition [18]: 2.51%
- inhibition [19]: 11.1%
- inhibition [20]: 5.61%

Compound: COc1cc2c(cc1Nc1nc(Nc3ccsc3C(N)=O)c3cc[nH]c3n1)N(C(=O)CN(C)C)CCC2(C)C
- inhibition [1]: 4.74%
- inhibition [2]: 4.97%
- inhibition [3]: 15.5%
- inhibition [4]: 1.64%
- inhibition [5]: 10.2%
- inhibition [6]: 4.55%
- inhibition [7]: 6.57%
- inhibition [8]: 7.63%
- inhibition [9]: 21.1%
- inhibition [10]: 5.85%
- inhibition [11]: 17%
- inhibition [12]: 0.05%
- inhibition [13]: 7.66%
- inhibition [14]: -0.16%
- inhibition [15]: 6.13%
- inhibition [16]: 7.73%
- inhibition [17]: 13.9%
- inhibition [18]: 4.87%
- inhibition [19]: 12.2%
- inhibition [20]: 3.02%

Compound: Fc1ccc(-c2cc(-c3c[nH]nc3-c3ccccn3)ccn2)cc1
- inhibition [1]: 0.54%
- inhibition [2]: 2.96%
- inhibition [3]: 5.69%
- inhibition [4]: -1.65%
- inhibition [5]: -0.27%
- inhibition [6]: 3.36%
- inhibition [7]: 4.06%
- inhibition [8]: 2.14%
- inhibition [9]: 2.16%
- inhibition [10]: 1.39%
- inhibition [11]: 2.88%
- inhibition [12]: 1.57%
- inhibition [13]: 0.95%
- inhibition [14]: 1.68%
- inhibition [15]: 4.16%
- inhibition [16]: 3.65%
- inhibition [17]: 11.3%
- inhibition [18]: 6.73%
- inhibition [19]: 5.51%
- inhibition [20]: 6.42%
